The values that follow come from the supplement of paper PMC11001985.

A number with no mark means an inactive call.

Chain of UniProt P18084 (P18084 whole entry): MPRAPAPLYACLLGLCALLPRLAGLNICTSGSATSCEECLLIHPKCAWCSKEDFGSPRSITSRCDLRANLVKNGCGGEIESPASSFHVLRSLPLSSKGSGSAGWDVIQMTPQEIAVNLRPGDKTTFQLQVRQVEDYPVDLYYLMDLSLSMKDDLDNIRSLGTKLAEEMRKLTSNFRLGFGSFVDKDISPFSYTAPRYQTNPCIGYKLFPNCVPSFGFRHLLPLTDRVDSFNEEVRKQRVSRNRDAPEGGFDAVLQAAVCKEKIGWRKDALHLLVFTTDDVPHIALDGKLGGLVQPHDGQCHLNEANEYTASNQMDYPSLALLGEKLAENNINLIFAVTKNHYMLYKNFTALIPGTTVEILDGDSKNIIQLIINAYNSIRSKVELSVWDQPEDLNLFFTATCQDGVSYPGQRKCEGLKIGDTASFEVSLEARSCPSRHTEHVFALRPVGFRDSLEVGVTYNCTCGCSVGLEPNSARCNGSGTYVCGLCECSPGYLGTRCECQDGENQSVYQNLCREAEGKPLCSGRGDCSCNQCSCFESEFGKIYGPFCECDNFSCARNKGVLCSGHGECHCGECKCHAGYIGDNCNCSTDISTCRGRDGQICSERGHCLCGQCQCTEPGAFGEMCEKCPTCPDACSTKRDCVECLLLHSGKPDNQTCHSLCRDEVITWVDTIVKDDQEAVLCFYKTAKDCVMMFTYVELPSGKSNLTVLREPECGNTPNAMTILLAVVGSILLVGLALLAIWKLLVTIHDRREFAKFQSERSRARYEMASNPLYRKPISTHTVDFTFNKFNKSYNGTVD
Chain of UniProt P51153 (P51153 whole entry): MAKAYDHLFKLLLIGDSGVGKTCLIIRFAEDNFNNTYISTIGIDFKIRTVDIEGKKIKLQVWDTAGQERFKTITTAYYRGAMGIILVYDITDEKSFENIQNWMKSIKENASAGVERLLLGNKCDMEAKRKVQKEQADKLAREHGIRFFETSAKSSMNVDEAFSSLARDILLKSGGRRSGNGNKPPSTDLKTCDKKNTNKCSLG
Chain of UniProt P01024 (P01024 whole entry): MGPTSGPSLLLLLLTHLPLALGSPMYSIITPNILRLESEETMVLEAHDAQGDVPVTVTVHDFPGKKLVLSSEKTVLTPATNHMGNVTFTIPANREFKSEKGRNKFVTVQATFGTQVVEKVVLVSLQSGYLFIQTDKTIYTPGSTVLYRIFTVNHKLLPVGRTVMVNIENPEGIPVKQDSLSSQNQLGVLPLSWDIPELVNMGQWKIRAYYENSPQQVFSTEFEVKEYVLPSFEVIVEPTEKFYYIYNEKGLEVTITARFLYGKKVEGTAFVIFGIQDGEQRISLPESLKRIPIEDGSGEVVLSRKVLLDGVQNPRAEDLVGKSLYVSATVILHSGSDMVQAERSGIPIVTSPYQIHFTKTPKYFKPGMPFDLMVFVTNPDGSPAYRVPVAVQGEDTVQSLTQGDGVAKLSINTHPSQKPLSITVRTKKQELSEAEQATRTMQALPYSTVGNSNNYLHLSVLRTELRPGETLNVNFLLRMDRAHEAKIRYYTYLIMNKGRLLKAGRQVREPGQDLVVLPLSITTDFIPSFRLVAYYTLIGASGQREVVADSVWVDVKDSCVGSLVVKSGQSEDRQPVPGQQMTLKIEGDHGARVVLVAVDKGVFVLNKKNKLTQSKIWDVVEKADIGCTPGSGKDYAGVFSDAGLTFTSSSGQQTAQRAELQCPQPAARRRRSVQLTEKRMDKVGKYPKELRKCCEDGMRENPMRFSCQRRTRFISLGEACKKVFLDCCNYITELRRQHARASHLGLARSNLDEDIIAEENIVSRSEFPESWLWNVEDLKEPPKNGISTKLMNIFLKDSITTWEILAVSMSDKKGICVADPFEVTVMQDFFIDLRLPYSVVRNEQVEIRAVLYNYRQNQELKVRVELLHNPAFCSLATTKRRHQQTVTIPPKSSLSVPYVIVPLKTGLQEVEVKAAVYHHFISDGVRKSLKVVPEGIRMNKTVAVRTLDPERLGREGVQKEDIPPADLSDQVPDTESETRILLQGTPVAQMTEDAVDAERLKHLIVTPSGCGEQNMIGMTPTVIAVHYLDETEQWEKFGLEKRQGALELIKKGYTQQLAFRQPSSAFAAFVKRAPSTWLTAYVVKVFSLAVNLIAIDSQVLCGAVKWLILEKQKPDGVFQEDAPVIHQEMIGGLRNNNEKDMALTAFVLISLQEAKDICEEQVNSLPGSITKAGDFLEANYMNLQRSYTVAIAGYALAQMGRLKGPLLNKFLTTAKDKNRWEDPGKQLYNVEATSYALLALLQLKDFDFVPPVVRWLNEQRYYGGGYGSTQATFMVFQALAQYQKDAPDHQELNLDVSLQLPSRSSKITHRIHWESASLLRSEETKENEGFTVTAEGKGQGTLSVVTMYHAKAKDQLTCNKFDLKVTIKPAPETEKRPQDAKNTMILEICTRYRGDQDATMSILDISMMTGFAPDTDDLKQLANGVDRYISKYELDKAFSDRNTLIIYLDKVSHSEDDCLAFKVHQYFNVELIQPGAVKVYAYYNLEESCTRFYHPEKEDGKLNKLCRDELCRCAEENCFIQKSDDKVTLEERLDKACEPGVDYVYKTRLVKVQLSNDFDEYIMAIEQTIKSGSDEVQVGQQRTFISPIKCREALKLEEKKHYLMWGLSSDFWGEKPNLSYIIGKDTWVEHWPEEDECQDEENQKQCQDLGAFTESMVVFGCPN
Chain of UniProt Q9Y2W1 (Q9Y2W1 whole entry): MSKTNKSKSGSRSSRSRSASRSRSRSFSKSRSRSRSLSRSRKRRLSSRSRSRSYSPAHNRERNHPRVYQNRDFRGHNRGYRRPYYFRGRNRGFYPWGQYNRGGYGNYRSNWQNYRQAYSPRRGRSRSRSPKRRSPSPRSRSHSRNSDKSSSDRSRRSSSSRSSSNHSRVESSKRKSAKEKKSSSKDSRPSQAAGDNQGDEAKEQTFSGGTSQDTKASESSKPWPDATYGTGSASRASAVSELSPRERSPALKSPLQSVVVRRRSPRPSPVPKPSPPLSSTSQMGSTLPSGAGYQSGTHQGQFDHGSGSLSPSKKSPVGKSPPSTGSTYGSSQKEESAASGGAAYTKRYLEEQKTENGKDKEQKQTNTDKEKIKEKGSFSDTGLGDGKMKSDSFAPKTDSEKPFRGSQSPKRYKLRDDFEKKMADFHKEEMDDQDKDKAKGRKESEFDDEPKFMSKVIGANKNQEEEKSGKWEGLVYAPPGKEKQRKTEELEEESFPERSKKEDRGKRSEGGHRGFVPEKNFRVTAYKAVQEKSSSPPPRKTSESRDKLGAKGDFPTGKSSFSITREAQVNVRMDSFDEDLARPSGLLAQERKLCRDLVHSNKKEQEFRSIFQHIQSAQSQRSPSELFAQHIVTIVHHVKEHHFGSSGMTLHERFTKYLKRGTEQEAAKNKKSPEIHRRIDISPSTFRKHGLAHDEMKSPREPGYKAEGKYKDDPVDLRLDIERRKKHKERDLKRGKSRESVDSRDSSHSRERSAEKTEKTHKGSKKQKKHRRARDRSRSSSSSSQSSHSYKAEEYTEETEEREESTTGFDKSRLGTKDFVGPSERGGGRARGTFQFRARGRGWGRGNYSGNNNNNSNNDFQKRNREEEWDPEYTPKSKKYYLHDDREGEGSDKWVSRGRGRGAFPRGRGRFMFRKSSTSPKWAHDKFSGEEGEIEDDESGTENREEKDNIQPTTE
Chain of UniProt P15529 (P15529 whole entry): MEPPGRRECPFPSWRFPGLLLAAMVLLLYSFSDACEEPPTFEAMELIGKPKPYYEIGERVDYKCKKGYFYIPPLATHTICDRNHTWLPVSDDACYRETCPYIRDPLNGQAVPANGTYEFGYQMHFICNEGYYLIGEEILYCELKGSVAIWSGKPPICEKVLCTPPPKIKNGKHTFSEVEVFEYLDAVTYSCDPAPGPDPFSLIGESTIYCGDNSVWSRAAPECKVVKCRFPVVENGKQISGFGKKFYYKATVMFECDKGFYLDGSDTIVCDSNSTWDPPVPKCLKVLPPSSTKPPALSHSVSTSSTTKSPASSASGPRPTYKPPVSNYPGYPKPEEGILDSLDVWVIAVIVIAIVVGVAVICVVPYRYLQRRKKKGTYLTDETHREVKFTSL
Chain of UniProt Q99805 (Q99805 whole entry): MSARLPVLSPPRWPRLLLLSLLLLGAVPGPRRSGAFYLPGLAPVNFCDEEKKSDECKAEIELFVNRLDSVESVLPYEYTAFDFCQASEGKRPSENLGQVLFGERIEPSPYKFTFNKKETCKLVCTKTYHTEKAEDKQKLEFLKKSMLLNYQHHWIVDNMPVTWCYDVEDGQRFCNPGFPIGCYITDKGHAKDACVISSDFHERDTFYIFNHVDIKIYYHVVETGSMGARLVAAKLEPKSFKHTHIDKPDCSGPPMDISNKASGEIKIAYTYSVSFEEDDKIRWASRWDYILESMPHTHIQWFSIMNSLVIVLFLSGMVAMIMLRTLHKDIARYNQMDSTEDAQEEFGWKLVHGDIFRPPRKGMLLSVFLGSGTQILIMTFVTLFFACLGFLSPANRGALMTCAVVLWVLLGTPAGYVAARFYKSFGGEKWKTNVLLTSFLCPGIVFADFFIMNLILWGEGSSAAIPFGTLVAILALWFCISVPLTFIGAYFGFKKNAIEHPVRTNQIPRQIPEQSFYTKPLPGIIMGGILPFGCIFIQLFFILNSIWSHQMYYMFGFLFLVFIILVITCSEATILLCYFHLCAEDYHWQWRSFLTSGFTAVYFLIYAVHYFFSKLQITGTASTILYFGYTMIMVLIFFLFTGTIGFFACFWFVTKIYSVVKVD
Chain of UniProt Q53GQ0 (Q53GQ0 whole entry): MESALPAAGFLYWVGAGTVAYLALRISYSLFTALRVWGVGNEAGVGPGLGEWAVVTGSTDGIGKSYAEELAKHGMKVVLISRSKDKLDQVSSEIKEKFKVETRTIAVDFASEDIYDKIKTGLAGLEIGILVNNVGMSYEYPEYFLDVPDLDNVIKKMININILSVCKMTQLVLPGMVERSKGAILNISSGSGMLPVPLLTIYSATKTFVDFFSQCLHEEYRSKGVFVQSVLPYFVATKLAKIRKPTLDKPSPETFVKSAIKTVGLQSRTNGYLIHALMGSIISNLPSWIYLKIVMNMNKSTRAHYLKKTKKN

Compound in the assay: C#CCNC(=O)CCSSCCC(=O)NCCc1ccc(C=O)c(C=O)c1
Nature of the assay: lysine labeling ratio R10:1 (500 µM / 50 µM probe), SILAC-ABPP in living cells; higher = lower intrinsic lysine reactivity toward the probe, active = 2 or less. As to conditions: HeLa; probe concentrations 500 vs 50 µM. The essentials:
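Forward and reverse SILAC label swaps were used with living light and heavy HeLa cells in PBS at room temperature, which were given an alkyne-tagged, disulfide-linked lysine probe at 50 µM or 500 µM. R is the per-lysine filtered median high-probe/low-probe MS1 peptide ratio, with the median then taken across both swap directions. Values are limited to 20.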
“SERPINH1 (lysine site: K190) (UniProt P50454)”: the “lysine labeling ratio R10:1” value is 2.12. The value for “C3 (lysine site: K1535) (UniProt P01024)” was 5.81; that for “CD46 (lysine site: K224) (UniProt P15529)” was 6.48.

Regarding “FLNB (lysine site: K746) (UniProt O75369)”, the “lysine labeling ratio R10:1” value is 3.48. “TM9SF2 (lysine site: K495) (UniProt Q99805)”: the “lysine labeling ratio R10:1” value was 4.38. The value for “DNAJA1 (lysine site: K144) (UniProt P31689)” was 2.55. As for UniProt Q15149 (lysine site: K2411), the figure is 4.67; as for “ITGB5 (lysine site: K519) (UniProt P18084)”, 0.882 (active); as for “THRAP3 (lysine site: K486) (UniProt Q9Y2W1)”, 1.7 (active). The value for “ROR2 (lysine site: K285) (UniProt Q01974)” was 3.36; that for “SPTAN1 (lysine site: K1419) (UniProt Q13813)” was 0.907 (active); that for UniProt P16144 (lysine site: K510) was 2.83. Turning to “HSD17B12 (lysine site: K261) (UniProt Q53GQ0)”, the “lysine labeling ratio R10:1” value is 1.88 (active). As for “CDCP1 (lysine site: K413) (UniProt Q9H5V8)”, the “lysine labeling ratio R10:1” value was 1.38 (active). In the case of “RAB13 (lysine site: K58) (UniProt P51153)”, the “lysine labeling ratio R10:1” value was 13.2. The value for “TLN1 (lysine site: K1544) (UniProt Q9Y490)” was 1.54 (active). UniProt Q9NYQ6 (lysine site: K1830): the “lysine labeling ratio R10:1” value was 0.925 (active).
